Measured values: the supplement of paper PMC11172423

System: Madurella mycetomatis MM55
Assay: growth relative to untreated control; higher = less inhibition, active = 20 or less
Settings: 25 µM
Description: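 Hyphal fragments of M. mycetomatis MM55 or F. senegalensis CBS197.79 in RPMI 1640/MOPS were exposed to each MMV COVID Box or Global Health Priority Box compound at 100 or 25 µM for 7 days at 37 °C. Viability was read with MTS (490 nm, M. mycetomatis) or resazurin (600 nm, F. senegalensis), background-corrected with a medium-only control and expressed as % growth relative to the untreated growth control. Inhibition of more than 80% was taken as growth inhibition.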

SMILES | growth
CC1(C)C(/C=C(\Cl)c2ccc(Cl)cc2)C1C(=O)OC(C#N)c1ccc(F)c(Oc2ccccc2)c1 (stereo not given) | 119% (inactive)
CCOP(=S)(OCC)Oc1nc(Cl)c(Cl)cc1Cl | 142% (inactive)
N#Cc1nn(-c2c(Cl)cc(C(F)(F)F)cc2Cl)c(N)c1S(=O)C(F)(F)F (stereo not given) | 120% (inactive)
FC(F)(F)c1cc(Cl)cc(Nc2nc3cnc(OC4CCC4)cc3n2[C@@H]2CCNC2)c1 | 79.6% (inactive)
CCC(CC)c1cccc(OC(=O)NC)c1.CCCC(C)c1cccc(OC(=O)NC)c1 | 96.3% (inactive)
N#CCNC(=O)c1cnccc1C(F)(F)F | 109% (inactive)
CC[C@@H]1CCC[C@H](O[C@H]2CC[C@H](N(C)C)[C@@H](C)O2)[C@@H](C)C(=O)C2=C[C@@H]3[C@@H](C=C(C)[C@@H]4C[C@@H](O[C@@H]5O[C@@H](C)[C@H](OC)[C@@H](OC)[C@H]5OC)C[C@@H]34)[C@@H]2CC(=O)O1.CC[C@@H]1CCC[C@H](O[C@H]2CC[C@H](N(C)C)[C@@H](C)O2)[C@@H](C)C(=O)C2=C[C@@H]3[C@@H](C=C[C@@H]4C[C@@H](O[C@@H]5O[C@@H](C)[C@H](OC)[C@@H](OC)[C@H]5OC)C[C@@H]34)[C@@H]2CC(=O)O1 | 133% (inactive)
CN/C(=N\[N+](=O)[O-])NCc1cnc(Cl)s1 | 112% (inactive)
CC1(C)C(C=C(Cl)Cl)C1C(=O)OCc1cccc(Oc2ccccc2)c1 (stereo not given) | 78.1% (inactive)
COP(=S)(OC)Oc1ccc(Sc2ccc(OP(=S)(OC)OC)cc2)cc1 | 118% (inactive)
CC(C)=CC1C(C(=O)OCN2C(=O)C3=C(CCCC3)C2=O)C1(C)C (stereo not given) | 85.9% (inactive)
C/C=C(\C)C(=O)O[C@H]1C[C@@H](OC(C)=O)[C@@]2(C(=O)OC)CO[C@H]3[C@@H](O)[C@@](C)([C@]45O[C@@]4(C)[C@H]4C[C@@H]5O[C@@H]5OC=C[C@@]54O)[C@H]4[C@]1(CO[C@]4(O)C(=O)OC)[C@@H]32 | 130% (inactive)
O=C1C=C(N(Cc2ccc(Cl)nc2)CC(F)F)CO1 | 92.5% (inactive)
COP(=S)(OC)Oc1nc(Cl)c(Cl)cc1Cl | 88.5% (inactive)
CC1(C)CNC(=NN=C(C=Cc2ccc(C(F)(F)F)cc2)C=Cc2ccc(C(F)(F)F)cc2)NC1 | 104% (inactive)
CN1C(=O)C(C(=O)Nc2ccc(Cl)c(Cl)c2)C(=O)N(C)C1=O | 56% (inactive)
C[C@@H]1C[C@@H]([C@H](O)CC2CC(=O)NC(=O)C2)C(=O)[C@@H](C)C1 | 31.4% (inactive)
CNC(=O)c1cc(Cl)cc(C)c1NC(=O)c1cc(Br)nn1-c1ncccc1Cl | 81.9% (inactive)
CC(C)=CC1C(C(=O)OC(C#N)c2cccc(Oc3ccccc3)c2)C1(C)C (stereo not given) | 83.3% (inactive)
CNC(=O)Oc1cccc2c1OC(C)(C)O2 | 95.6% (inactive)

Same assay, conditions: 100 µM

SMILES | growth
CC1(C)C(/C=C(\Cl)c2ccc(Cl)cc2)C1C(=O)OC(C#N)c1ccc(F)c(Oc2ccccc2)c1 (stereo not given) | 119% (inactive)
CCOP(=S)(OCC)Oc1nc(Cl)c(Cl)cc1Cl | 111% (inactive)
N#Cc1nn(-c2c(Cl)cc(C(F)(F)F)cc2Cl)c(N)c1S(=O)C(F)(F)F (stereo not given) | 86.5% (inactive)
FC(F)(F)c1cc(Cl)cc(Nc2nc3cnc(OC4CCC4)cc3n2[C@@H]2CCNC2)c1 | 64% (inactive)
CCC(CC)c1cccc(OC(=O)NC)c1.CCCC(C)c1cccc(OC(=O)NC)c1 | 147% (inactive)
N#CCNC(=O)c1cnccc1C(F)(F)F | 142% (inactive)
CC[C@@H]1CCC[C@H](O[C@H]2CC[C@H](N(C)C)[C@@H](C)O2)[C@@H](C)C(=O)C2=C[C@@H]3[C@@H](C=C(C)[C@@H]4C[C@@H](O[C@@H]5O[C@@H](C)[C@H](OC)[C@@H](OC)[C@H]5OC)C[C@@H]34)[C@@H]2CC(=O)O1.CC[C@@H]1CCC[C@H](O[C@H]2CC[C@H](N(C)C)[C@@H](C)O2)[C@@H](C)C(=O)C2=C[C@@H]3[C@@H](C=C[C@@H]4C[C@@H](O[C@@H]5O[C@@H](C)[C@H](OC)[C@@H](OC)[C@H]5OC)C[C@@H]34)[C@@H]2CC(=O)O1 | 91.5% (inactive)
CN/C(=N\[N+](=O)[O-])NCc1cnc(Cl)s1 | 127% (inactive)
CC1(C)C(C=C(Cl)Cl)C1C(=O)OCc1cccc(Oc2ccccc2)c1 (stereo not given) | 151% (inactive)
COP(=S)(OC)Oc1ccc(Sc2ccc(OP(=S)(OC)OC)cc2)cc1 | 118% (inactive)
CC(C)=CC1C(C(=O)OCN2C(=O)C3=C(CCCC3)C2=O)C1(C)C (stereo not given) | 127% (inactive)
C/C=C(\C)C(=O)O[C@H]1C[C@@H](OC(C)=O)[C@@]2(C(=O)OC)CO[C@H]3[C@@H](O)[C@@](C)([C@]45O[C@@]4(C)[C@H]4C[C@@H]5O[C@@H]5OC=C[C@@]54O)[C@H]4[C@]1(CO[C@]4(O)C(=O)OC)[C@@H]32 | 106% (inactive)
O=C1C=C(N(Cc2ccc(Cl)nc2)CC(F)F)CO1 | 114% (inactive)
COP(=S)(OC)Oc1nc(Cl)c(Cl)cc1Cl | 106% (inactive)
CC1(C)CNC(=NN=C(C=Cc2ccc(C(F)(F)F)cc2)C=Cc2ccc(C(F)(F)F)cc2)NC1 | 106% (inactive)
CN1C(=O)C(C(=O)Nc2ccc(Cl)c(Cl)c2)C(=O)N(C)C1=O | 10.4% (active)
C[C@@H]1C[C@@H]([C@H](O)CC2CC(=O)NC(=O)C2)C(=O)[C@@H](C)C1 | 3.56% (active)
CNC(=O)c1cc(Cl)cc(C)c1NC(=O)c1cc(Br)nn1-c1ncccc1Cl | 57% (inactive)
CC(C)=CC1C(C(=O)OC(C#N)c2cccc(Oc3ccccc3)c2)C1(C)C (stereo not given) | 145% (inactive)
CNC(=O)Oc1cccc2c1OC(C)(C)O2 | 129% (inactive)
